5 compounds from PubChem BioAssay (NCATS) can be followed below.

Assay [1] concerns the target Estrogen receptor (Homo sapiens) (UniProt P03372). As to the kind of experiment: qHTS assay for small molecule agonists of estrogen receptor alpha signaling (AID 588514; calls by dose curve;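 note: 0% = vehicle only and 100% = reference agonist; nearly all actives have a fitted effect of over 70% in size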). In short, it runs like this: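 EC50 and efficacy came from Hill fits of beta-lactamase reporter signal (CCF4 dye, 2 h at room temperature) scaled between DMSO and 20 nM 17-beta-estradiol. Agonist mode: HEK293 ER-alpha-UAS-bla cells in charcoal/dextran-stripped serum medium, 18 h compound exposure at 37 C.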

For assay [2], the target named is Glucocorticoid receptor (Homo sapiens) (UniProt P04150). Kind of assay: qHTS assay for small molecule agonists of glucocorticoid receptor signaling (AID 588532; active = well fitted curve in the direction sought with a large enough effect in the signal ratio, with a control signal flat; the % refers to the signal ratio;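 note: 100% = dexamethasone at 0.1 µM and 0% = DMSO only wells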). The following applies: HeLa MMTV-bla, beta-lactamase ratio, agonist, 18 h; stronger effect = higher value; percent of dexamethasone control, DMSO zero. The procedure, abridged:
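Stimulation of a glucocorticoid response element-driven beta-lactamase gene was measured in HeLa cells. Responses were scaled between DMSO basal and 0.1 uM dexamethasone, then fitted for half-maximal stimulation.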

The nature of assay [3]: qHTS assay for small molecule antagonists of peroxisome proliferator-activated receptor delta signaling (AID 588535; active = well fitted inhibition curve with a large enough effect in the signal ratio, with a control signal flat, not every such curve was filed as active; the % refers to the signal ratio;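 for max response: cells co-treated with a PPAR-delta agonist as stimulator during compound exposure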). The following applies: HEK293T PPARd-UAS-bla, beta-lactamase FRET ratio, 18 h; 460 nm channel. The procedure, abridged:
(§1)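 Inhibition of PPAR-delta response element-driven beta-lactamase expression is measured in HEK293T cells exposed to a compound titration series for 18 hrs at 37 C. Half-maximal inhibition comes from Hill equation fitting.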
(In general: In qHTS, concentration-response curves come from the screen itself.)

Assay [4] concerns the target Peroxisome proliferator-activated receptor delta (Homo sapiens) (UniProt Q03181). The description is as above. In short, it runs like this:
as §1

Assay [5] concerns the target Peroxisome proliferator-activated receptor gamma (Homo sapiens) (UniProt P37231). As to the kind of experiment: qHTS assay for small molecule agonists of peroxisome proliferator-activated receptor gamma signaling (AID 588536; active = well fitted curve in the direction sought with a large enough effect in the signal ratio, with a control signal flat, not every such curve was filed as active; the % refers to the signal ratio;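 note: 0% = DMSO basal wells and 100% = rosiglitazone at 2 µM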). The procedure, abridged: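 This is an agonist-mode beta-lactamase reporter assay in HEK293 PPAR-gamma-UAS-bla cells with 1% charcoal/dextran FBS. Compound titrations ran 16 h at 37 C before CCF4 detection. EC50 and efficacy are Hill fits scaled to 2 uM rosiglitazone (100%) and DMSO basal.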

A short description of assay [6]: qHTS assay for small molecule agonists of retinoid X receptor alpha signaling (AID 588544). The following applies: HEK293T RXRa-UAS-bla, beta-lactamase reporter, 18 h; 530 nm emission.
Assay [7] has as its target Thyroid hormone receptor beta (Homo sapiens) (UniProt P10828). Kind of assay: qHTS assay for small molecule agonists of thyroid hormone receptor beta signaling (AID 588545; calls by dose curve;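 note: 0% = DMSO only and 100% = 10 nM T3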). The procedure, abridged:
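Stimulation of a TR-driven beta-lactamase reporter was quantified in GripTite HEK 293 cells. Compound series ran for 18 hrs; curves were normalized to T3 and DMSO controls and fitted to yield EC50.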

Assay [8] in a line: qHTS assay for small molecule antagonists of retinoid X receptor alpha signaling (AID 588546; active = well fitted inhibition curve with a large enough effect in the signal ratio, with a control signal flat, not every such curve was filed as active; the % refers to the signal ratio;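 note: cells stimulated with 9-cis-retinoic acid as agonist; % is set by controls: 0 for no effect and ±100 for the full control effect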). The following applies: HEK293T RXRa-UAS-bla, beta-lactamase ratio, antagonist mode; measured here: W530 green channel, cytotoxicity proxy. The procedure, abridged:
(§2)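 Beta-lactamase reporter inhibition, read as CCF4 fluorescence ratio (ex 405, em 460/530 nm) after 2 h at RT. HEK293T UAS-bla cells, 2500/well, were stimulated with 9-cis-RA at 500 or 100 nM final alongside test compound for 18 h at 37 C.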

The target of assay [9] is Retinoic acid receptor RXR-alpha (Homo sapiens) (UniProt P19793). The description is as above. The following applies: HEK293T RXRa-UAS-bla, beta-lactamase ratio, antagonist mode. In short, it runs like this: as §2
Retinoic acid receptor RXR-alpha (Homo sapiens), sequence (P19793 whole entry, looked up): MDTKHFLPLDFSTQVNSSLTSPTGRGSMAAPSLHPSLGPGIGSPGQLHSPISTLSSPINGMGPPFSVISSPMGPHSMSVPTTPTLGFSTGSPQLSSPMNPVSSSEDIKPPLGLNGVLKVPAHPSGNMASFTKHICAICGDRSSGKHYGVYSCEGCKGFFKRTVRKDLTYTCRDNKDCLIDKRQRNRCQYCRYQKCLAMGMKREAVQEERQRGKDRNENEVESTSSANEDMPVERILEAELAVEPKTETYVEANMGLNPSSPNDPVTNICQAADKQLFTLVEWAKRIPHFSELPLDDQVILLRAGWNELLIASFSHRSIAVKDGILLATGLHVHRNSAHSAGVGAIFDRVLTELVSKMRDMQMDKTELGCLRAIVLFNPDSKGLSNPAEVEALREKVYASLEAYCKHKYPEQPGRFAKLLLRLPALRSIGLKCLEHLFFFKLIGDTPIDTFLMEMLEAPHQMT
The target of assay [10] is Thyroid hormone receptor beta (Homo sapiens) (UniProt P10828). As to the kind of experiment: qHTS assay for small molecule antagonists of thyroid hormone receptor beta signaling (AID 588547; active = well fitted inhibition curve with a large enough effect in the signal ratio, with a control signal flat, not every such curve was filed as active; the % refers to the signal ratio;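 note: cells stimulated with 0.4 nM T3 agonist during compound exposure; series mostly up to about 77 µM; % is set by controls: 0 for no effect and ±100 for the full control effect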). As to conditions: TR-UAS-bla HEK293, beta-lactamase ratio, antagonist mode, 18 h. In short, it runs like this:
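TR-UAS-bla GripTite HEK293 cells in 2% charcoal/dextran FBS medium were preincubated 4 h at 37 C, given compound (0.59 nM to 92 uM) plus 0.4 nM T3 (final) for 18 h, then CCF4 for 2 h at RT; Hill fit gave IC50.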

A short description of assay [11]: qHTS assay for small molecule activators of the p53 signaling pathway (AID 651743; active = well fitted activation curve with a large enough effect in the signal ratio, not every such curve was filed as active; the % refers to the signal ratio; note: series mostly up to about 92 µM; % of control where 0% means no effect). The following applies: HCT-116 p53RE-bla, beta-lactamase FRET ratio, 16 h; activation: stronger effect = higher value. In short, it runs like this: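 Agonist-mode quantitative HTS in HCT-116 cells carrying a p53-response-element beta-lactamase reporter; 16 h compound treatment at 37 C, then FRET substrate loading for 2 h at room temperature and fluorescence read.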

Assay [12] is described as follows: qHTS assay for environmental chemicals that activate the Aryl hydrocarbon Receptor (AhR) signaling pathway (AID 651777). Note: % of control where 0% means no effect; nearly all actives have a fitted effect of over 15% in size. The following applies: 1A2-DRE human hepatoma cells, luciferase, 24 h; activation: stronger effect = higher value. The procedure, abridged:
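Human hepatoma 1A2-DRE cells stably carrying a DRE/CYP1A2 promoter–luciferase reporter, 1,200 cells/well, exposed to compound 24 hr at 37 C. Luciferase read by One-Glo luminescence after 30 min at room temperature; increased signal marks AhR activation.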

Assay [13] addresses Peroxisome proliferator-activated receptor alpha (Homo sapiens) (UniProt Q07869). As to the kind of experiment: qHTS assay for small molecule agonists of the peroxisome proliferator-activated receptor alpha (PPARalpha) signaling pathway (AID 651778). Note: % of control where 0% means no effect. As to conditions: PathHunter PPARalpha complementation, chemiluminescence, 6 h; max response: stronger effect = higher value. The procedure, abridged: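 Cells plated at 2,000/well and held overnight at 37 C, 5% CO2, then compound added by pin tool for 6 hr; after PathHunter detection reagent and 60 min at room temperature, chemiluminescence from enzyme complementation was read.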

Assay [14] in a line: qHTS assay for small molecule agonists of the antioxidant response element (ARE) signaling pathway measured by Nrf2-dependant transcriptional activity (AID 720636; active = well fitted curve in the direction sought with a large enough effect in the repeat runs; an effect the other way counts as inactive or inconclusive; note: % of control where 0% means no effect). In short, it runs like this: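 ARE-luc HepG2 cells carrying an Nrf2-responsive luciferase reporter, in medium with 1% dialyzed FBS, exposed to compound for 16 hr at 37 C, 5% CO2. Luminescence read 30 min after ONE-Glo addition.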

Assay [15] is described as follows: qHTS assay for small molecule agonists of the antioxidant response element (ARE) signaling pathway measured by Nrf2-dependant transcriptional activity - cell viability counter screen (AID 720653; active = well fitted curve in the direction sought with a large enough effect in the repeat runs; an effect the other way counts as inactive or inconclusive; note: % is set by controls: 0 for no effect and ±100 for the full control effect). The following applies: ARE-bla HepG2 viability, CellTiter-Glo ATP luminescence, 16 h; max response: stronger effect = lower value. The procedure, abridged:
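ARE-bla HepG2 cells (2,000/well) rested 5 hrs at 37C/5% CO2, then exposed to compounds in DMSO for 16 hrs. Viability was read in the same wells as intracellular ATP by luminescence, 30 min at room temperature after reagent addition.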

A short description of assay [16]: qHTS assay for cell viability of HEK293 cells (AID 743288). For max response: % is set by controls: 0 for no effect and ±100 for the full control effect. Note: nearly all actives have a fitted effect of over 50% in size. Note: potency is the fitted concentration of half-maximal effect. The following applies: ATP luminescence (CellTiter-Glo), 18 h; max response: stronger effect = lower value. The procedure, abridged: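 Quantitative high-throughput screen: compounds were pinned onto parental HEK293 cells (2,000 per well) after a minimum 5 h settling at 37 C, incubated 18 h at 37 C, and intracellular ATP measured by luciferase luminescence.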

The nature of assay [17]: qHTS assay for cell viability of the p53RE-bla HCT-116 cell line (AID 743292). Note: % is set by controls: 0 for no effect and ±100 for the full control effect; nearly all actives have a fitted effect of over 55% in size. In short, it runs like this:
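CellSensor p53RE-bla HCT-116 cells (4,000/well) pre-incubated 5 h at 37 C, then exposed to compounds in DMSO for 16 h at 37 C. Viability read as ATP content by CellTiter-Glo luminescence after 30 min at room temperature.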

In assay [18] the target is Nuclear receptor subfamily 1 group I member 2 (Rattus norvegicus) (UniProt Q9R1A7). Kind of assay: qHTS assay for small molecule activators of the rat pregnane X receptor (rPXR) signaling pathway (AID 651751; call rule not given here; note: 0% is about no effect). The following applies: rPXR reporter cells, luciferase (One-Glo), 24 h.
Nuclear receptor subfamily 1 group I member 2 (Rattus norvegicus), sequence (Q9R1A7 whole entry, looked up): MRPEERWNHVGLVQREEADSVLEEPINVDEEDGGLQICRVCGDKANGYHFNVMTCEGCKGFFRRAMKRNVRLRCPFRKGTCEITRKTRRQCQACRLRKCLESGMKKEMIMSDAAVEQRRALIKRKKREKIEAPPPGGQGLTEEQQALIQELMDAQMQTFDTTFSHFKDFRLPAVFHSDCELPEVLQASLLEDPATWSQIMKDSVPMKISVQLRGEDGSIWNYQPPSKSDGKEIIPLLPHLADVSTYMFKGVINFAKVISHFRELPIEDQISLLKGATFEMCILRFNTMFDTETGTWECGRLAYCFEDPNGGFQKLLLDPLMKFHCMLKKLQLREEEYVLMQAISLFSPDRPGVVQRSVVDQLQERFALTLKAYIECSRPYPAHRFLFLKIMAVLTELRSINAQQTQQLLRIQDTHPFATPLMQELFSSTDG
Assay [19] is described as follows: qHTS assay for small molecule activators of the human pregnane X receptor (PXR) signaling pathway (AID 720659; call rule not given here; note: 0% is about no effect).

Structures are written as SMILES. Results filed as inconclusive are left out. The source made the active and inactive calls. Unless noted, calls come from the whole dose curve; as a rule, active = well fitted curve in the direction sought with a large enough effect; inconclusive = small, poorly fitted or top-dose-only effect, or another doubt; inactive = no such curve, though single readings can be large; an effect the other way counts as inactive or inconclusive.

Peroxisome proliferator-activated receptor alpha (Homo sapiens), sequence (Q07869 whole entry, looked up): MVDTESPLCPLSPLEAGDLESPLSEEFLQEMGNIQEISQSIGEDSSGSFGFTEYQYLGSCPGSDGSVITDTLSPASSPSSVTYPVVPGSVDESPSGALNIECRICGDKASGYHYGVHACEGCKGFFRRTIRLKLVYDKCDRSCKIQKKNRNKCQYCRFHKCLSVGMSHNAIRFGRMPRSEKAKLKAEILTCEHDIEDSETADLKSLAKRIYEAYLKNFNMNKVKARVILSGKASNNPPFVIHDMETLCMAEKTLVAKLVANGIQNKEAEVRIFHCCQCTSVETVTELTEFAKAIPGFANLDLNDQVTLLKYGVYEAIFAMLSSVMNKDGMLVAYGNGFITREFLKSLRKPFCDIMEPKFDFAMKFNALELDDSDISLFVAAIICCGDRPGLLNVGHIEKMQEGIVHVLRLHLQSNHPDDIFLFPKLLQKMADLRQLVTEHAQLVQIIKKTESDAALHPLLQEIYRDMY
Peroxisome proliferator-activated receptor delta (Homo sapiens), sequence (Q03181 whole entry, looked up): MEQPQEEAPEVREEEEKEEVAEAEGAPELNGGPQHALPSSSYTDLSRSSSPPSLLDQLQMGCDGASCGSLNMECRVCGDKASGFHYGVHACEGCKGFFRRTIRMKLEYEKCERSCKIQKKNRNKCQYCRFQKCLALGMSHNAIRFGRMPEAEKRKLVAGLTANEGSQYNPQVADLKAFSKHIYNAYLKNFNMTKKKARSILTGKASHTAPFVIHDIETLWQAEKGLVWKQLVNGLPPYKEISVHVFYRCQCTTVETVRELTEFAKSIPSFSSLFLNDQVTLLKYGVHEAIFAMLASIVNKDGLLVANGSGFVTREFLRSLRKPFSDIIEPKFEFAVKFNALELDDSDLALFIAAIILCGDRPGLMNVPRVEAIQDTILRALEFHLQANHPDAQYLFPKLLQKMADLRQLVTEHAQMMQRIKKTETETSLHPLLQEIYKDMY
Estrogen receptor (Homo sapiens), sequence (P03372 whole entry, looked up): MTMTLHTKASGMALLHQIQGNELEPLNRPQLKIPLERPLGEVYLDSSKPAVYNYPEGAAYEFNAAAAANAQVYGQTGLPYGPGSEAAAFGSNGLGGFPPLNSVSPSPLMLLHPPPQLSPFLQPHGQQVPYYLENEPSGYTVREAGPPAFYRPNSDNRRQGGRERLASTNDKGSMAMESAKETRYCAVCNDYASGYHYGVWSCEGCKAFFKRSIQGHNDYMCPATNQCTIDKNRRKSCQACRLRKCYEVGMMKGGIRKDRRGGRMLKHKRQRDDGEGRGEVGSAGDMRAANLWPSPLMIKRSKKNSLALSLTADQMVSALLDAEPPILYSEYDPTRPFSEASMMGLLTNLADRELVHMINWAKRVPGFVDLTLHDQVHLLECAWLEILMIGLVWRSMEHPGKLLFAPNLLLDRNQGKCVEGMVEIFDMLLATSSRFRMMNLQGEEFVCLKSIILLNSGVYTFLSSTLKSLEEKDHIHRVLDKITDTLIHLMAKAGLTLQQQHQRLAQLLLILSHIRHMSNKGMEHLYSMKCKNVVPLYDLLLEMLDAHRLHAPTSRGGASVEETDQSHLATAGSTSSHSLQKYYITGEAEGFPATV
Glucocorticoid receptor (Homo sapiens), sequence (P04150 whole entry, looked up): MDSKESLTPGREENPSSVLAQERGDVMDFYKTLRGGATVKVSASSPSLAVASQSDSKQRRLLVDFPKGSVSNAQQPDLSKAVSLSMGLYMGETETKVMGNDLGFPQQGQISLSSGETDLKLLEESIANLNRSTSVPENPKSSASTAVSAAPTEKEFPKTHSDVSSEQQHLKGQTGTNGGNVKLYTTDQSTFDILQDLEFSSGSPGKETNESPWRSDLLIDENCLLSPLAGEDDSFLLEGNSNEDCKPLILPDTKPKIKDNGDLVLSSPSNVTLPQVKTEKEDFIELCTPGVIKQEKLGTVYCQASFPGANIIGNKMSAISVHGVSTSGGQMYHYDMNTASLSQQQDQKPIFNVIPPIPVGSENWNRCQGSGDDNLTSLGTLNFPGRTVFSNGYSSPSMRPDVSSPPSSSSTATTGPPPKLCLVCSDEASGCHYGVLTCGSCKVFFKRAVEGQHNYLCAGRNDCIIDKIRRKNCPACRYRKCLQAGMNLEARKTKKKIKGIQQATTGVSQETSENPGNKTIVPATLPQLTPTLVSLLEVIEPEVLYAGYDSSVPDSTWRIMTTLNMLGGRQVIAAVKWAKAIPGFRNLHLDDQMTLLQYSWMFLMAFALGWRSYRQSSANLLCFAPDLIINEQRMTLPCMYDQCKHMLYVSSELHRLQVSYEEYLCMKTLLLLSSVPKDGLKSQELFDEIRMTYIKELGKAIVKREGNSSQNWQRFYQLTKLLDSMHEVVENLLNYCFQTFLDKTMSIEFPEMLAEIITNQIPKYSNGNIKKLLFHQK
Thyroid hormone receptor beta (Homo sapiens), sequence (P10828 whole entry, looked up): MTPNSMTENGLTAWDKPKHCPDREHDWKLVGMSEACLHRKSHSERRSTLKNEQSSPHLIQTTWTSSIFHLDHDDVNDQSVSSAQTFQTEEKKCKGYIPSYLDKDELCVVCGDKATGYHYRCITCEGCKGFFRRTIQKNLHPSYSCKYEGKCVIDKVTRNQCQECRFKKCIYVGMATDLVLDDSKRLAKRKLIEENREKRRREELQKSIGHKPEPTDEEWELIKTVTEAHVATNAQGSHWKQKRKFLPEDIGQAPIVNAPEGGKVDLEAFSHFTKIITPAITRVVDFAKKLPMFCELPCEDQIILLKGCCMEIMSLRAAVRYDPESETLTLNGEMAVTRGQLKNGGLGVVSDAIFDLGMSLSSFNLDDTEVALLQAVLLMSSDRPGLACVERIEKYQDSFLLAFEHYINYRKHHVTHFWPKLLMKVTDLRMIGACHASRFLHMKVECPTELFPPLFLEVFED
Peroxisome proliferator-activated receptor gamma (Homo sapiens), sequence (P37231 whole entry, looked up): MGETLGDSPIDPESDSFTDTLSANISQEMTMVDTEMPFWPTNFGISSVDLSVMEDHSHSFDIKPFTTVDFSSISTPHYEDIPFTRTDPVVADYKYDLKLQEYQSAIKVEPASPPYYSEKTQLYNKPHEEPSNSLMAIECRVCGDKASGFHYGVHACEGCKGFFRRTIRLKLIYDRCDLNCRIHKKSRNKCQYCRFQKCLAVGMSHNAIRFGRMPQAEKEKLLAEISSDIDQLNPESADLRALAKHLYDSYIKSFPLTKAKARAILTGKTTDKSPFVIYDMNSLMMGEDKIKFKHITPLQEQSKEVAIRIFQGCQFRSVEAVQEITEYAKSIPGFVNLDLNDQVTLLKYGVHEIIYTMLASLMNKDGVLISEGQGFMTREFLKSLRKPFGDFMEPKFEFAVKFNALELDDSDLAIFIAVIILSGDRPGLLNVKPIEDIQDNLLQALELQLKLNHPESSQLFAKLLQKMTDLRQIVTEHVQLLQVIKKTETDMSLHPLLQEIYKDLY

In the case of `Cl[Si](Cl)(Cl)c1ccccc1`, the Potency result in assay [1], in assay [4], in assay [7], in assay [14] and in assay [17] was “inactive” in each case. In addition, the activation in assay [2] was 5.43% (inactive); in assay [11], -5.69% (inactive); in [12], -0.059% (inactive). In addition, the max response in assay [3] is 13.6%; in [6], -15.8%; in assay [8], -7.94%; in [9], -5.52% (inactive); in [13], -2.31% (inactive); in assay [15], -8.94% (inactive). Moreover, the max response in [16] is -13.3% (inactive); in [18] it was 1.77% (inactive). The compound was called inactive in assay [5] and in [19]. The activity change % (negative = inhibition) in assay [10] was -0.0742% (inactive).
Turning to `CCCCCCCC/C=C\CCCCCCCCCCCCC`, the Potency result in [1], in [4], in [7], in [14] and in assay [17] was “inactive” throughout. Moreover, the activation in [2] was -8.32% (inactive); in assay [11] it was -1.77% (inactive); in [12], -0.312% (inactive). For the same compound, the max response in assay [3] was 20.5%; in assay [6] it was 4.69%; in [8], -11.4%; in assay [9] it was 1.65% (inactive); in [13], -1.02% (inactive); in assay [15], 1.5% (inactive). Besides, the figures for the max response in assay [16] and in [18] were -4.21% (inactive) and -1.72% (inactive), respectively. The outcome in assay [5] and in assay [19] was inactive.
Take `CC1(C)[C@@H]([C@@H](Br)C(Br)(Br)Br)[C@H]1C(=O)O[C@H](C#N)c1cccc(Oc2ccccc2)c1`: the Potency entry in assay [1], in assay [14] and in [17] was “inactive” each time. Further, the activation was -6.04% (inactive) in [2], 11.9% (inactive) in assay [11] and 0.917% (inactive) in [12]. Further, the activity change % (negative = inhibition) in [10] is -17.9% (inactive). The max response in assay [13] is -5.06% (inactive); in [15], -14.5% (inactive). Also, the Potency in assay [16] is 50.1 µM (active).
With `C[Si](Cl)(Cl)[Si](C)(Cl)Cl`, the Potency result in [1], in assay [4], in [7], in [14] and in assay [17] was “inactive” throughout. The activation was -3.8% (inactive) in assay [2], 0.0231% (inactive) in [11] and 0.351% (inactive) in assay [12]. The max response in assay [3] was -5.47%; in [6] it was -10.2%; in assay [8] it was -10.7%; in assay [13] it was -2.05% (inactive); in assay [15], -3.61% (inactive); in assay [16] it was -7.2% (inactive). Further, the max response in assay [18] is 6.3% (inactive). Moreover, the call in [5] and in [19] was inactive. The activity change % (negative = inhibition) in assay [10] was 3.73% (inactive).
Turning to `O=C(O)C(Oc1ccc(Cl)cc1)Oc1ccc(Cl)cc1`, the Potency entry in assay [1], in assay [4], in [7], in [14] and in assay [17] was “inactive” in each case. The activation in [2] is -6.89% (inactive); in assay [11], 2.64% (inactive); in assay [12] it was -1.04% (inactive). Besides, the max response in [3] was -2.46%; in assay [6], 4.78%; in [8], -7.28%; in assay [9], -10.5% (inactive); in [13], 4.93% (inactive); in [15], -5.82% (inactive). Also, the values for the max response in assay [16] and in assay [18] were -2.57% (inactive) and -9.92% (inactive), respectively. Moreover, the activity change % (negative = inhibition) in assay [10] was -5.07% (inactive). Moreover, the compound was classed as inactive in assay [19].
